Experimental data published in PubChem BioAssay (NCATS).
Several values for one entry are separate records, joined by “and”; a condition that tells them apart may be missing. Equal values may be shown once. Inconclusive results are not listed. Activity calls are given as the source filed them. Unless noted, calls follow the shape of the dose curve; as a rule, active = well fitted curve in the direction sought with a large enough effect; inconclusive = small, poorly fitted or top-dose-only effect, or another doubt; inactive = no such curve, though single readings can be large; an effect the other way counts as inactive or inconclusive.

Key:
[1] = Cell Viability - HepG2 (AID 433; calls by dose curve;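 also: potency is read from the fitted curve at half-maximal effect; potency for ATP loss meaning cytotoxicity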); conditions: qHTS
Method in brief: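 In this qHTS format, a 40 h, 37 °C compound incubation of HepG2 cells in complete medium precedes a 20 min CellTiter-Glo step at room temperature. Tamoxifen and doxorubicin serve as positive controls; Hill-equation fits yield AC50.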

[2] = Cell Viability - MRC5 (AID 434; calls by dose curve;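 also: potency is read from the fitted curve at half-maximal effect; potency reflects cytotoxicity seen as loss of intracellular ATP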); conditions: MRC5 lung fibroblast viability, qHTS
Method in brief: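 MRC5 normal human lung fibroblasts, 1500 cells/well, exposed to compound for 40 hr at 37 C. Cellular ATP was read by CellTiter-Glo luminescence; data normalized to DMSO and 100 uM tamoxifen, with AC50 from Hill fits.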

[3] = target: Mitogen-activated protein kinase 10 (Mus musculus) (UniProt Q61831); assay: JNK3 AlphaScreen Assay (AID 530; active = well fitted curve in either direction with a large enough effect, not every such curve was filed as active;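 also: kinase came from lysate of stimulated human HepG2 cells; signal reports phosphorylation of biotinylated GST-cJun 1-79 at Ser73 with 10 µM ATP; % is scaled to controls: 0 for no effect and ±100 for the full control effect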); conditions: JNK3 lysate, c-Jun phosphorylation; series mostly up to 57.1 µM
Method in brief: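 Pre-activated (IL-1β/TNFα) JNK3 in HepG2 lysates phosphorylates biotin-GST-cJun(1-79), 10 uM ATP; anti-phospho-cJun(Ser73) AlphaScreen read at room temperature, pH 7.6 Tris buffer. Compounds pre-incubated 15 min as titrations.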

[4] = Cell Viability - NIH 3T3 (AID 541); conditions: NIH 3T3 cell viability, qHTS; activity change, negative = cytotoxicity: at 92.2 µM (top of the series);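 also: plate controls were DMSO alone for no effect and tamoxifen positive control for full effect; nearly all actives have a fitted effect of over 25% in size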
Method in brief: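 Luminescent ATP signal (CellTiter-Glo) served as the viability read-out after NIH 3T3 cells were exposed to compounds over a concentration range for 40 hr at 37 °C. Hill-equation modelling of concentration-response data gave AC50.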

[5] = Cell Viability - HUV-EC-C (AID 542); conditions: HUV-EC-C endothelial cell viability, qHTS; series mostly up to 92.2 µM; also: % is scaled to controls: 0 for no effect and ±100 for the full control effect; nearly all actives have a fitted effect of over 35% in size
Method in brief: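 qHTS cytotoxicity: HUV-EC-C, 1000 cells/well, 5 hr settle, compound 40 hr 37 °C, CellTiter-Glo, luminescence. AC50 via Hill equation.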

[6] = Cell Viability - SH-SY5Y (AID 544); conditions: SH-SY5Y neuroblastoma cell viability; viability change, negative = cytotoxic: at 92.2 µM (top of the series); also: nearly all actives have a fitted effect of over 55% in size
Method in brief: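 Luminescent ATP read-out (CellTiter-Glo) measures loss of viable SH-SY5Y neuroblastoma cells after 40 hr compound exposure at 37 °C. AC50 values derive from standard Hill modelling of qHTS concentration-response data.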

[7] = Cell Viability - Renal Proximal Tubule (AID 545); conditions: renal proximal tubule cells viability; at 91.7 µM (top of the series), primary cells of rat origin unless noted; also: nearly all actives have a fitted effect of over 40% in size
Method in brief: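 In this qHTS format, normal rat kidney-derived proximal tubule cells in complete culture medium receive compound titrations, then sit 40 hours at 37 °C before luciferase-based ATP quantitation; potency is reported as AC50 from concentration-response curves.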

[8] = Cell Viability - Mesenchymal (AID 546); conditions: mesenchymal cells viability, qHTS; series mostly up to 91.7 µM;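 also: cells exposed to compound for 40 hours before reading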
Method in brief: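 Human kidney mesenchymal cells from normal renal glomeruli, 1000 cells/well, rested 5 hr at 37 °C, then treated 40 hr at 37 °C in complete medium. Cellular ATP read by CellTiter-Glo luminescence; AC50 from Hill-equation fits.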

[9] = Cellular Toxicity (caspase-3) Jurkat (AID 655); conditions: Jurkat caspase-3 activation, luminescence, DMSO = 0%, tamoxifen = 100%; at 92.2 µM (top of the series);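 also: cells exposed to compound for 16 h at 37 °C before reading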
Method in brief: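 qHTS in human Jurkat T-cell leukemia line: 16 hr compound treatment at 37 °C, caspase-3/7 activity measured by Caspase-Glo luminescence. AC50 derived from Hill equation.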

[10] = Cellular Toxicity (caspase-3) HUV-EC-C (AID 656); conditions: HUV-EC-C cells, caspase-3 activation (apoptosis), vehicle = 0, 100 µM tamoxifen = 100%; series mostly up to 92.2 µM
Method in brief: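 Concentration-dependent caspase 3/7 induction was assessed in HUV-EC-C cells exposed for 16 hours. Data scaled between DMSO and tamoxifen (100 uM) controls.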

[11] = Cellular Toxicity (caspase-3) SHSY5Y (AID 657); conditions: SH-SY5Y caspase-3 activation, DMSO zero, 10 µM staurosporine = 100%; series mostly up to 91.7 µM
Method in brief: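 Readout: caspase-cleaved peptide-aminoluciferin substrate driving luciferase light in SH-SY5Y neuroblastoma cells after 16 h treatment. Response normalized to DMSO and 10 uM staurosporine controls.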

[12] = Cellular Toxicity (caspase-3) BJ (AID 658); conditions: BJ fibroblasts, luminescence, normalized: DMSO 0%, staurosporine 100%; series mostly up to 91.7 µM
Method in brief: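 BJ human foreskin fibroblasts, 1000 cells/well, treated 16 hours at 37 °C in complete medium; caspase 3/7 activity by Caspase-Glo luminescence after 1 hr at room temperature. Normalized to DMSO and 10 uM staurosporine; AC50 from Hill fits.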

[13] = Cellular Toxicity (caspase-3) MRC-5 (AID 659); conditions: MRC-5 cells, luminescence, normalized: DMSO 0%, 10 µM staurosporine 100%; series mostly up to 91.7 µM
Method in brief: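 MRC-5 human normal lung fibroblasts, 1500 cells/well, treated 16 h at 37 °C in complete medium. Caspase 3/7 measured by Caspase-Glo luminescence after 1 h at room temperature. Normalized to DMSO and 10 uM staurosporine; AC50 from Hill fit.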

[14] = Cellular Toxicity (caspase-3) SK-N-SH (AID 661); conditions: SK-N-SH caspase-3 activation, qHTS, DMSO as zero, staurosporine as full; series mostly up to 91.7 µM
Method in brief: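 Human neuroblastoma SK-N-SH, 1500 cells/well, 5 hr pre-incubation, then compound 16 hr, 37 °C. Caspase-Glo 3/7 reagent, 1 hr RT, luminescence. Norm. to DMSO/10 uM staurosporine; Hill-fit AC50.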

[15] = Cellular Toxicity (caspase-3) H-4-II-E (AID 663); conditions: H-4-II-E rat hepatoma, scaled: DMSO 0%, 100 µM tamoxifen 100%; series mostly up to 92.2 µM;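 also: cells exposed to compound for 16 hr before readout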
Method in brief: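 Rat hepatoma H-4-II-E cells (1500/well) plated 5 hr, then exposed to compound titrations for 16 hr at 37 °C. Caspase-Glo 3/7 luminescence read after 20 min at RT; data normalized to DMSO and 100 uM tamoxifen, AC50 from Hill fits.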

[16] = Cellular Toxicity (caspase-3) N2a (AID 665); conditions: N2a cells, luminescence, normalized: DMSO 0%, 10 µM staurosporine 100%; at 92.2 µM (top of the series);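 also: compound exposure lasted 16 h at 37 °C before readout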
Method in brief: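 N2a cells, 1500/well, 5 h settle at 37 °C; cpd 16 h, 37 °C; Caspase-Glo 3/7, 1 h RT; luminescence. Norm: DMSO = 0, 10 uM staurosporine = 100%. AC50, Hill fit.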

[17] = target: Cytochrome P450 3A4 (Homo sapiens) (UniProt P08684); assay: qHTS Assay for Inhibitors and Substrates of Cytochrome P450 3A4 (AID 884); conditions: recombinant CYP3A4, Luciferin-PPXE luminescence; series mostly up to 57.1 µM; also: % is scaled to controls: 0 for no effect and ±100 for the full control effect; nearly all actives have a fitted effect of over 50% in size
Chain of Cytochrome P450 3A4 (Homo sapiens) (P08684 whole entry, looked up): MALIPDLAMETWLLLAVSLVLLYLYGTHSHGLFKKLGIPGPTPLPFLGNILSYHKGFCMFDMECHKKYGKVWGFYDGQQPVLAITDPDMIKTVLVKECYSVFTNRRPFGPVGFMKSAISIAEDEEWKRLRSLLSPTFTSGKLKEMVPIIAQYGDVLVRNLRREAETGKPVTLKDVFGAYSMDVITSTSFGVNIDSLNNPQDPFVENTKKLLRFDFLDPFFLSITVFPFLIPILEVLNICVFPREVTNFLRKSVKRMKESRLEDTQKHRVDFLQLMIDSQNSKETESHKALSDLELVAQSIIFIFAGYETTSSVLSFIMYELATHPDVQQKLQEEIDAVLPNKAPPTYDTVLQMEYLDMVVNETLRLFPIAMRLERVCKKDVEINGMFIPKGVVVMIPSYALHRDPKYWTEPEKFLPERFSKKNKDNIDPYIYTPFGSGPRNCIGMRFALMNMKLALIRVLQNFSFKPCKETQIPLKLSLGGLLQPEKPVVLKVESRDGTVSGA
Method in brief: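 20 nM human CYP3A4 with 25 uM Luciferin-PPXE (at KM) in 200 mM KPO4, preincubated 10 min with compound; NADPH regeneration started a 60 min RT reaction. Luciferin detected by luminescence, normalized to 57 uM ketoconazole as full inhibition.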

[18] = qHTS Assay for Identification of Small Molecule Inducers of Hypoxia Response (AID 2120; active = well fitted curve in the direction sought with a large enough effect in the signal ratio, with a control signal flat, not every such curve was filed as active; the % refers to the signal ratio; also: 0% is about no effect); conditions: hypoxia response reporter cells, beta-lactamase ratio readout; series mostly up to 104 µM
Method in brief: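 ME-180 HRE-bla cells plated in Opti-MEM/0.5% dialyzed FBS, rested 4-5 h, then dosed with compound titrations by pin tool. After 17 h at 37 degrees C, CCF4 dye loaded 2.5 h at RT; 460/530 nm ratio gave %Activity and AC50.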

[19] = qHTS assay for small molecule agonists of the antioxidant response element (ARE) signaling pathway measured by Nrf2-dependant transcriptional activity - cell viability counter screen (AID 720653; active = well fitted curve in the direction sought with a large enough effect in the repeat runs; an effect the other way counts as inactive or inconclusive; also: % is scaled to controls: 0 for no effect and ±100 for the full control effect); conditions: ARE-bla HepG2 viability, CellTiter-Glo ATP luminescence, 16 h; active compounds read low
Method in brief: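 ARE-bla HepG2 cells treated with compounds for 16 h at 37C; this counter screen measures viability as intracellular ATP by CellTiter-Glo luminescence after 30 min at room temperature.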

[20] = qHTS assay for cell viability of HEK293 cells (AID 743288); conditions: ATP luminescence (CellTiter-Glo), 18 h; max response: active compounds read low; also: % is scaled to controls: 0 for no effect and ±100 for the full control effect; nearly all actives have a fitted effect of over 50% in size
Method in brief: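 Luminescent ATP quantitation served as the viability read-out. Cells (parental HEK293, 2,000/well) received compounds after at least 5 h at 37 C and were exposed for 18 h before a 30 min room-temperature reagent step.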

Cc1cccc([N+](=O)[O-])c1
inactive: Potency [1] > 92 µM | Potency [2] > 92 µM | outcome [3] | activity change, negative = cytotoxicity [4] -17.5% | Potency [5] | Potency [6] | activity change, negative = cytotoxicity [7] -7.28% | outcome [8] | caspase-3 activation [9] -1.23% | outcome [10] | outcome [11] | outcome [12] | outcome [13] | outcome [14] | outcome [15] | caspase-3 activation [16] 2.99% | Potency [17] | outcome [18] | max response [19] -0.821% and -5.67% | max response [20] -6% and -15.6%

ClC(Cl)=C(Cl)C(Cl)=C(Cl)Cl
inactive: Potency [1] > 92 µM | Potency [2] > 92 µM | outcome [3] | activity change, negative = cytotoxicity [4] -27.5% | Potency [5] | Potency [6] | activity change, negative = cytotoxicity [7] -4.45% | outcome [8] | caspase-3 activation [9] -0.64% | outcome [10] | outcome [11] | outcome [12] | outcome [13] | outcome [14] | outcome [15] | caspase-3 activation [16] -2.34% | Potency [17] | outcome [18] | max response [19] 5.78% and -15% | max response [20] 3.55% and -1.89%

CN1CC[C@@]2(CCCN(C(=O)Oc3ccccc3)C2)C1
inactive: outcome [3]

O=C(Nc1ccccc1)N1CCC2(CC1)CCN(C(=O)Oc1ccccc1)CC2
inactive: outcome [3] | Potency [17]

O=[N+]([O-])c1ccc(Cl)c(Cl)c1
inactive: Potency [1] > 92 µM | Potency [2] > 92 µM | outcome [3] | activity change, negative = cytotoxicity [4] -16.5% | Potency [5] | Potency [6] | activity change, negative = cytotoxicity [7] -5.41% [at 91.7 µM] | outcome [8] | caspase-3 activation [9] 0.916% | outcome [10] | outcome [11] | outcome [12] | outcome [13] | outcome [14] | outcome [15] | caspase-3 activation [16] -2.95% | Potency [17] | outcome [18] | max response [19] -14.5% | max response [20] 7.83%

N#CCCCl
inactive: Potency [1] > 92 µM | Potency [2] > 92 µM | outcome [3] | activity change, negative = cytotoxicity [4] -5.02% and -15.1% | Potency [5] | Potency [6] | activity change, negative = cytotoxicity [7] 1.51% and -5.91% | outcome [8] | caspase-3 activation [9] -0.233% and -1.87% | outcome [10] | outcome [11] | outcome [12] | outcome [13] | outcome [14] | outcome [15] | caspase-3 activation [16] -0.53% and -2.33% | Potency [17] | outcome [18] | max response [19] 4.67% and 7.37% | max response [20] -10.6% and 0.832%

CC(C)(C)OO
inactive: Potency [1] > 92 µM | Potency [2] > 92 µM | outcome [3] | activity change, negative = cytotoxicity [4] -4.73% and 1.03% | Potency [5] | Potency [6] | activity change, negative = cytotoxicity [7] -2.92% and -10.1% | outcome [8] | caspase-3 activation [9] 16.6% and 4.19% | outcome [10] | outcome [11] | outcome [12] | outcome [13] | outcome [14] | outcome [15] | caspase-3 activation [16] -2.06% and -1.93% | Potency [17] | outcome [18] | max response [19] 15% and -27.6% | max response [20] -29% and 2.51%

O=C(c1ccco1)N1CCC2(CC1)CN(Cc1ccncc1)C2
inactive: outcome [3]

Brc1ccc(Oc2cc(Br)c(Br)cc2Br)c(Br)c1
inactive: Potency [1] > 92 µM | Potency [2] > 92 µM | activity change, negative = cytotoxicity [4] -13.1% and -22.5% | Potency [5] | Potency [6] | activity change, negative = cytotoxicity [7] -20.3% [at 91.7 µM] and -14.3% [at 91.7 µM] | outcome [8] | caspase-3 activation [9] 17.5% | outcome [10] | outcome [11] | outcome [12] | outcome [13] | outcome [14] | outcome [15] | caspase-3 activation [16] 12.3% and 4.39% | Potency [17] | outcome [18] | max response [19] -1.22% and 3.3% and -21% | max response [20] -22.3% and -23.6%

CC(C)(C#N)O[C@H]1OC(CO)C(O)C(O)C1O (stereo partly specified)
inactive: Potency [17]

Cc1nnc2ccc(-c3cccc(C(F)(F)F)c3)nn12
inactive: outcome [3]

CC(C)CN1CC[C@@]2(CCCN(C(=O)Oc3ccccc3)C2)C1
inactive: outcome [3]

Brc1ccccc1
inactive: Potency [1] > 92 µM | Potency [2] > 92 µM | outcome [3] | activity change, negative = cytotoxicity [4] -8.92% | Potency [5] | Potency [6] | activity change, negative = cytotoxicity [7] -2.95% | outcome [8] | caspase-3 activation [9] -1.45% | outcome [10] | outcome [11] | outcome [12] | outcome [13] | outcome [14] | outcome [15] | caspase-3 activation [16] 0.903% | Potency [17] | outcome [18] | max response [19] -10.2% and 1.06% | max response [20] 3.06% and -4.67%
